# Experimental data as given in PubChem BioAssay.
# Values joined by “and” are separate entries in the source; they are usually repeats but may differ in a detail not shown here. Equal entries are not always repeated. Inconclusive results are not listed. Active and inactive are the calls of the source.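 How the source made its calls, unless noted: active means normalized viability below 100% at a tested concentration; inactive means the rest.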
# Tests used:
# [1] = viability loss in pontine glioma line – cell-based, SU-DIPG-XXV, MIPE5.0, CellTiter-Glo, qHTS, dose response (AID 1347065; cut-off not given, nearly all actives have AC50 up to about 26 µM;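 further: cells exposed to compound for 48 hours before ATP readout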); details: CellTiter-Glo ATP luminescence
# [2] = JHH-DIPG-1 glioma cell viability, MIPE5.0 library, CellTiter-Glo luminescence, qHTS (AID 1347067; cut-off not given, nearly all actives have AC50 up to about 26 µM;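 further: cells exposed to compound for 48 hours before readout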); details: JHH-DIPG-1 glioma viability, CellTiter-Glo ATP luminescence
# [3] = viability loss with induced miR-34 in A549 – imaging, A549 dox-inducible miR-34, nuclei and caspase counts, primary screen (AID 1347080;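 active means compounds whose cell count with miR-34 switched on is under 0.7 times the count with it off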); details: A549 miR-34 inducible, Hoechst nuclei count, 48 h
# [4] = MELAS cybrid and Rieske KO viability enhancers – cell-based, MELAS cybrids, Rieske KO mouse fibroblasts, CellTiter-Glo, primary screen (AID 1508586;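 active means mean z-score across replicates of 1.96 or higher in either the MELAS or the Rieske mutant cell line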;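 further: z relative to plate mean and SD of compound and empty wells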); details: low glucose
# [5] = biological target: NAD(+) hydrolase SARM1 (Homo sapiens) (UniProt Q6SZW1); test: blocking NAD cleavage by SARM1 SAM-TIR – cell lysate, NAD-Glo luminescence (AID 1508614;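 active means compound whose remaining NAD level is above about 45 nM, limit read from the data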); details: SAM-TIR HEK293T lysate NADase, at 1 µM, stronger effect = higher value
# [6] = biological target: Mitogen-activated protein kinase 7 (Homo sapiens) (UniProt Q13164); test: Gal4-ERK5 driven luciferase induction – cell-based, HTS, primary screen (AID 1508626;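 active means luciferase signal above three times the same-plate solvent-only control wells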;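 further: luciferase driven by Gal4-ERK5 fusion binding five Gal4 sites before minimal TATA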); details: HeLa Gal4-ERK5 transactivation, 18 h, at 5 µM, stronger effect = higher value
# [7] = growth inhibition of DIPG cells – cell-based, MIPE5.0 library, qHTS (AID 1347068; cut-off not given, nearly all actives have IC50 up to about 30 µM;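 on IC50: cells exposed to compound for 48 hours before viability readout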); details: SU-DIPG-XXV viability
# [8] = blockers of cellular phospholipid synthesis – cell-based, LOPAC library, screen 4, primary screen (AID 1347384; call rule not given here); details: animal cells, phospholipid biosynthesis inhibition screen; at 10 µM
# [9] = galactose survival enhancers in mitochondrial complex I cybrids – cell-based, galactose medium, ATP luminescence, primary screen (AID 1645843;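 active means z-score of at least 1.8 in each of two replicates, scored against plate mean and spread of sample wells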;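 further: positive z means more ATP and so rescue of galactose-driven cybrid death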); details: complex I mutant cybrid cells, 72 h, stronger effect = higher value
# [10] = growth inhibition of DIPG cells – cell-based, MIPE4.0 library, CellTiter-Glo luminescence, qHTS (AID 1347066; cut-off not given, nearly all actives have AC50 up to about 30 µM;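 further: cells exposed to compound for 48 hours before readout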); details: SU-DIPG-VI viability, CellTiter-Glo ATP luminescence
# [11] = compounds altering HSF1 focus formation in cells – imaging, Selleck Cancer Library (AID 1347162; in the data active means plate-normalised HSF1 focus index below about 0.46); details: human cells, HSF1 nuclear foci imaging, at 10 µM; SSMD: measured here: HSF1 foci SSMD mean; cell count: measured here: cell number; plate-normalised HSF1 focus index: stronger effect = lower value
# [12] = drug combination growth inhibition, ovarian cancer – cell-based, oncology-focused library, rucaparib conditional, profiling panel (AID 1508598); details: patient-derived ovarian cancer cells, CellTiter-Glo viability, 144 h, stronger effect = lower value
# [13] = stronger effect = lower value, cell number ratio, induced over uninduced
# [14] = measured here: relative caspase fold change +Dox/-Dox
# [15] = measured here: total cells with miR-34 induction, stronger effect = lower value
# [16] = measured here: total cells without miR-34 induction
# [17] = MELAS cybrid survival, CellTiter-Glo 48 h, stronger effect = higher value
# [18] = Rieske KO mouse fibroblast survival, CellTiter-Glo 72 h
# Mitogen-activated protein kinase 7 (Homo sapiens), sequence (Q13164 whole entry, looked up, the tested form may be a part): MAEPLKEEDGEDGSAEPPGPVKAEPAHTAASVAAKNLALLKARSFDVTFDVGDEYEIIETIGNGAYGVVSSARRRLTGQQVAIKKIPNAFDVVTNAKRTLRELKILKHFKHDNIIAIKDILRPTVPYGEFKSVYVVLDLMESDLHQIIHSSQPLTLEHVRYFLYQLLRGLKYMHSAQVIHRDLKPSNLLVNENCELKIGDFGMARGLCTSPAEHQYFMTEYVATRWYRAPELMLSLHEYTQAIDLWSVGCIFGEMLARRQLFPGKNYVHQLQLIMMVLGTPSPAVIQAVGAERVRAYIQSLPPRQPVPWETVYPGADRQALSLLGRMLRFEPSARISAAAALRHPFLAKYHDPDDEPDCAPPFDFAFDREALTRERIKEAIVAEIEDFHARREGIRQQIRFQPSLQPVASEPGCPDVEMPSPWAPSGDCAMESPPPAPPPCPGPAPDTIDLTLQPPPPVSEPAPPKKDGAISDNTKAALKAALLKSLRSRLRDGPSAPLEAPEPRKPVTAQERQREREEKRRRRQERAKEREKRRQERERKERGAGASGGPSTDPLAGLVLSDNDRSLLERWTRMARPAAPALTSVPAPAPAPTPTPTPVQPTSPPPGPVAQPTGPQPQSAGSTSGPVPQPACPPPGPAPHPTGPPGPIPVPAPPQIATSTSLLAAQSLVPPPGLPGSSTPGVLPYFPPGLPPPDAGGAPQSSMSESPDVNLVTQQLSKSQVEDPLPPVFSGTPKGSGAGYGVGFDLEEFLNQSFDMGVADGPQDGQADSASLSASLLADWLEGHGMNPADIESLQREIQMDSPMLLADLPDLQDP
# NAD(+) hydrolase SARM1 (Homo sapiens), sequence (Q6SZW1 whole entry, looked up, the tested form may be a part): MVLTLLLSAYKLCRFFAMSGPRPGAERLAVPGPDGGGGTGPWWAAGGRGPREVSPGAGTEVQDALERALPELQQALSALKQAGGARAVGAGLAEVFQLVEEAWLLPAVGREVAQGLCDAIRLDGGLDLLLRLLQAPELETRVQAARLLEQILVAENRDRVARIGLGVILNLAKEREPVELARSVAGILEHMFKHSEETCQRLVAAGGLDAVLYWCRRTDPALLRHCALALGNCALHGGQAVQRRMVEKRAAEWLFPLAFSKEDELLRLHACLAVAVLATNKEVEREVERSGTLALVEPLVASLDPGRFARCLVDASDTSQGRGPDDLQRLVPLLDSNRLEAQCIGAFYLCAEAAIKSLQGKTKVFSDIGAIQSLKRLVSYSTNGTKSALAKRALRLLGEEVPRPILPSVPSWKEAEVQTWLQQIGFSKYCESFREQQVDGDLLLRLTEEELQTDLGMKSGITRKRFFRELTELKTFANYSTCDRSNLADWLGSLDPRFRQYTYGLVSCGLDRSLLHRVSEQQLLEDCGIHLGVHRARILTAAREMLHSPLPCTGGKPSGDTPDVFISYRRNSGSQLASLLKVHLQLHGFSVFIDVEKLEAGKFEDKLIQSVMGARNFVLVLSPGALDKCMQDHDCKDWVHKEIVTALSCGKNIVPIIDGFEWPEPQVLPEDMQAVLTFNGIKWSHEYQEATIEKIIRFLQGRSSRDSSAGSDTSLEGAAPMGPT
smiles,measurement,setting,value
C1CCC(C(CC2CCCCN2)C2CCCCC2)CC1 (configuration not stated),AC50,[1],10.5 µM (active)
same,AC50,[2],8.33 µM (active)
same,fold change,[3]; [13],0.746 (inactive) and 0.859 (inactive)
same,fold change,[3]; [14],0.891 and 3.18
same,cell count,[3]; [15],5600 and 9890
same,cell count,[3]; [16],7500 and 11500
same,z-score,[4]; [17],-1.07 (inactive)
same,z-score,[4]; [18],0.712
same,remaining NAD,[5],10 nM (inactive)
same,luciferase signal,[6],140 AU (inactive)
CCCCc1ccc2nc(NC(=O)OC)[nH]c2c1,AC50,[1],0.118 µM (active)
same,AC50,[2],0.332 µM (active)
same,fold change,[3]; [13],1.15 (inactive)
same,fold change,[3]; [14],0.509
same,cell count,[3]; [15],1770
same,cell count,[3]; [16],1530
same,z-score,[4]; [17],-2.16 (inactive)
same,z-score,[4]; [18],0.696
CC(C)COCC(CN(Cc1ccccc1)c1ccccc1)N1CCCC1 (configuration not stated),AC50,[1],18.6 µM (active)
same,AC50,[2],18.6 µM (active)
same,IC50,[7],16.6 µM (active)
same,outcome,[8],inactive
same,z-score,[4]; [17],-1.13 (inactive) and -0.882 (inactive)
same,z-score,[4]; [18],-0.167 and 0.23
same,remaining NAD,[5],10 nM (inactive)
same,luciferase signal,[6],280 AU (inactive)
same,z-score,[9],-0.24 (inactive) and -2.13 (inactive)
Nc1nc(N)nc(-c2cc(Cl)ccc2Cl)n1,outcome,[10],inactive
same,outcome,[2],inactive
same,outcome,[7],inactive
same,z-score,[4]; [17],-0.19 (inactive) and -0.868 (inactive) and 0.283 (inactive)
same,z-score,[4]; [18],0.166 and -0.512 and 0.352
same,remaining NAD,[5],10 nM (inactive)
same,z-score,[9],0.88 (inactive) and -0.09 (inactive) and 0.54 (inactive)
Cc1nnc(NS(=O)(=O)c2ccc(N)cc2)s1,outcome,[1],inactive
same,outcome,[2],inactive
same,fold change,[3]; [13],0.854 (inactive) and 0.859 (inactive) and 0.853 (inactive)
same,fold change,[3]; [14],1.13 and 0.759 and 2.93
same,cell count,[3]; [15],8770 and 7900 and 10600
same,cell count,[3]; [16],10300 and 9200 and 12500
same,z-score,[4]; [17],-0.255 (inactive) and -1.45 (inactive)
same,z-score,[4]; [18],0.469 and 0.621
same,remaining NAD,[5],10 nM (inactive)
same,luciferase signal,[6],184 AU (inactive)
CCC(C)n1ncn(-c2ccc(N3CCN(c4ccc(OC[C@H]5CO[C@](Cn6cncn6)(c6ccc(Cl)cc6Cl)O5)cc4)CC3)cc2)c1=O (some centres not stated),outcome,[10],inactive
same,outcome,[2],inactive
same,outcome,[7],inactive
same,SSMD,[11],2.18
same,cell count,[11],6750
same,plate-normalised HSF1 focus index,[11],1.11 (inactive)
same,viability,"[12]; at 0.000305 µM, OCI-C5x cells, with rucaparib 10 µM, 100% = cells with rucaparib alone",118% (inactive)
same,viability,"[12]; at 0.000305 µM, OCI-C5x cells, without rucaparib",110% (inactive)
same,viability,"[12]; at 0.000305 µM, OCI-P5x cells, with rucaparib 20 µM, 100% = cells with rucaparib alone",90.3% (active)
same,viability,"[12]; at 0.000305 µM, OCI-P5x cells, without rucaparib",83% (active)
same,viability,"[12]; at 0.00122 µM, OCI-C5x cells, with rucaparib 10 µM, 100% = cells with rucaparib alone",118% (inactive)
same,viability,"[12]; at 0.00122 µM, OCI-C5x cells, without rucaparib",100% (inactive)
same,viability,"[12]; at 0.00122 µM, OCI-P5x cells, with rucaparib 20 µM, 100% = cells with rucaparib alone",93.4% (active)
same,viability,"[12]; at 0.00122 µM, OCI-P5x cells, without rucaparib",81.8% (active)
same,viability,"[12]; at 0.00488 µM, OCI-C5x cells, with rucaparib 10 µM, 100% = cells with rucaparib alone",122% (inactive)
same,viability,"[12]; at 0.00488 µM, OCI-C5x cells, without rucaparib",105% (inactive)
same,viability,"[12]; at 0.00488 µM, OCI-P5x cells, with rucaparib 20 µM, 100% = cells with rucaparib alone",95.6% (active)
same,viability,"[12]; at 0.00488 µM, OCI-P5x cells, without rucaparib",90.8% (active)
same,viability,"[12]; at 0.0195 µM, OCI-C5x cells, with rucaparib 10 µM, 100% = cells with rucaparib alone",127% (inactive)
same,viability,"[12]; at 0.0195 µM, OCI-C5x cells, without rucaparib",116% (inactive)
same,viability,"[12]; at 0.0195 µM, OCI-P5x cells, with rucaparib 20 µM, 100% = cells with rucaparib alone",96.2% (active)
same,viability,"[12]; at 0.0195 µM, OCI-P5x cells, without rucaparib",89.4% (active)
same,viability,"[12]; at 0.0781 µM, OCI-C5x cells, with rucaparib 10 µM, 100% = cells with rucaparib alone",126% (inactive)
same,viability,"[12]; at 0.0781 µM, OCI-C5x cells, without rucaparib",119% (inactive)
same,viability,"[12]; at 0.0781 µM, OCI-P5x cells, with rucaparib 20 µM, 100% = cells with rucaparib alone",96.6% (active)
same,viability,"[12]; at 0.0781 µM, OCI-P5x cells, without rucaparib",95.1% (active)
same,viability,"[12]; at 0.313 µM, OCI-C5x cells, with rucaparib 10 µM, 100% = cells with rucaparib alone",131% (inactive)
same,viability,"[12]; at 0.313 µM, OCI-C5x cells, without rucaparib",118% (inactive)
same,viability,"[12]; at 0.313 µM, OCI-P5x cells, with rucaparib 20 µM, 100% = cells with rucaparib alone",98.6% (active)
same,viability,"[12]; at 0.313 µM, OCI-P5x cells, without rucaparib",95.8% (active)
same,viability,"[12]; at 1.25 µM, OCI-C5x cells, with rucaparib 10 µM, 100% = cells with rucaparib alone",131% (inactive)
same,viability,"[12]; at 1.25 µM, OCI-C5x cells, without rucaparib",126% (inactive)
same,viability,"[12]; at 1.25 µM, OCI-P5x cells, with rucaparib 20 µM, 100% = cells with rucaparib alone",93.3% (active)
same,viability,"[12]; at 1.25 µM, OCI-P5x cells, without rucaparib",94.8% (active)
same,viability,"[12]; at 5 µM, OCI-C5x cells, with rucaparib 10 µM, 100% = cells with rucaparib alone",135% (inactive)
same,viability,"[12]; at 5 µM, OCI-C5x cells, without rucaparib",123% (inactive)
same,viability,"[12]; at 5 µM, OCI-P5x cells, with rucaparib 20 µM, 100% = cells with rucaparib alone",92.7% (active)
same,viability,"[12]; at 5 µM, OCI-P5x cells, without rucaparib",94.9% (active)
same,remaining NAD,[5],10 nM (inactive)
CNC[C@H](O)c1ccc(O)c(O)c1,outcome,[10],inactive
same,outcome,[2],inactive
same,outcome,[7],inactive
same,fold change,[3]; [13],0.963 (inactive)
same,fold change,[3]; [14],1.01
same,cell count,[3]; [15],10100
same,cell count,[3]; [16],10500
same,outcome,[8],inactive
same,remaining NAD,[5],10 nM (inactive)
same,luciferase signal,[6],24 AU (inactive)
same,z-score,[9],-1.02 (inactive)
CC(=O)N(O)CCCCCNC(=O)CCC(=O)N(O)CCCCCNC(=O)CCC(=O)N(O)CCCCCN,AC50,[1],13.2 µM (active)
same,outcome,[7],inactive
same,fold change,[3]; [13],0.985 (inactive) and 0.882 (inactive) and 0.874 (inactive)
same,fold change,[3]; [14],1.2 and 0.413 and 4.36
same,cell count,[3]; [15],4610 and 9190 and 10300
same,cell count,[3]; [16],4680 and 10400 and 11800
same,z-score,[4]; [17],-0.752 (inactive) and -0.803 (inactive)
same,z-score,[4]; [18],-0.313 and -1.18
same,remaining NAD,[5],10 nM (inactive)
same,luciferase signal,[6],40 AU (inactive)
same,z-score,[9],0.76 (inactive)
NCCCCCC(=O)O,outcome,[1],inactive
same,outcome,[2],inactive
same,outcome,[7],inactive
same,outcome,[8],inactive
same,z-score,[4]; [17],-0.274 (inactive) and -0.333 (inactive)
same,z-score,[4]; [18],-0.165 and -1.21
same,remaining NAD,[5],10 nM (inactive)
same,luciferase signal,[6],40 AU (inactive)
same,z-score,[9],1.05 (inactive)
CNC[C@H](O)[C@@H](O)[C@H](O)[C@H](O)CO,outcome,[10],inactive
same,outcome,[2],inactive
same,outcome,[7],inactive
same,fold change,[3]; [13],0.909 (inactive)
same,fold change,[3]; [14],1.1
same,cell count,[3]; [15],9480
same,cell count,[3]; [16],10400
same,z-score,[4]; [17],0.108 (inactive) and -0.495 (inactive)
same,z-score,[4]; [18],-0.764 and -1.1
same,remaining NAD,[5],10 nM (inactive)
same,z-score,[9],0.835 (inactive)
O=C(NC(Cc1cc(=O)[nH]c2ccccc12)C(=O)O)c1ccc(Cl)cc1 (configuration not stated),outcome,[10],inactive
same,outcome,[2],inactive
same,outcome,[7],inactive
same,fold change,[3]; [13],0.898 (inactive) and 0.888 (inactive)
same,fold change,[3]; [14],0.965 and 1.15
same,cell count,[3]; [15],8440 and 9630
same,cell count,[3]; [16],9400 and 10800
same,z-score,[4]; [17],-0.219 (inactive) and -0.0914 (inactive) and 0.278 (inactive)
same,z-score,[4]; [18],0.648 and -0.845 and -0.0622
same,remaining NAD,[5],10 nM (inactive)
same,luciferase signal,[6],40 AU (inactive)
same,z-score,[9],0.47 (inactive)
